Structures are written as SMILES. In all, about 48,000 compounds went through this assay and about 13,000 (27%) showed an effect of 50% or more. The list shows a part of the results.

This experiment has as its system Wolbachia pipientis. In words: Anti-Wolbachia Cell-Based Screen. The experiment is classed as functional. Also on record: scale not given: in the data most compounds retested in dose-response had high values. The conditions noted are these: 5 µM.
As for `Cc1n[nH]c(C)c1-c1c(C#N)c(N)nc2c1CCc1[nH]ccc1-2`, the “Percent Effect” value is 9.181%. As for `CC(C)CCN1CCCC(Cn2cc(CCO)nn2)C1` (configuration not stated), the “Percent Effect” value is -4.048%. Consider `NC(=O)c1nc2c(s1)CCN(C(=O)Nc1cccc(Cl)c1)CC2`, for which the “Percent Effect” value came out at 103.6%.

For the compound `CC(C)Cc1noc(CN(C)C(=O)CCNC(=O)c2ccccc2F)n1`, the “Percent Effect” value is given as -3.806%. On to `Cc1nnc(NC(=O)CN(C)CC2CCCN2c2cccnn2)s1` (configuration not stated), for which the “Percent Effect” value is -3.874%.

As for `Cc1ccc(-c2cc(C(=O)NCC3CCOC3)n[nH]2)s1` (configuration not stated), the “Percent Effect” value is -13.79%. For `Cc1nc(C)n(C2CCCN(C(=O)c3cn4c(C)cccc4n3)C2)n1` (configuration not stated) the value was 8.927%; for `COC1CCN(C(=O)C2CC(=O)N(c3ccccc3Br)C2)CC1` (configuration not stated), -10.75%; for `O=C(NCc1cnc2n1CCN(CC1CCOCC1)C2)c1ccno1.O=C(O)C(F)(F)F`, -43.24%. For the compound `Cc1oncc1S(=O)(=O)N1CCCC(C)(Cc2ccc3c(c2)OCO3)C1` (configuration not stated), the “Percent Effect” value is -3.14%. For `Clc1ccccc1-c1cc(CNc2ncnc3c2CCNCC3)no1` the value was 100.4%. For `CCNC(=O)Nc1c(C)cnn1Cc1cc(F)ccc1F` the value was -3.451%.

As to `Fc1ccc(OCCCN2CCCC(Cn3cncn3)C2)cc1` (configuration not stated), the “Percent Effect” value is 107.3%.

Consider `COc1c(C2CCCN2C(=O)c2sccc2C#N)c(C)nn1C` (configuration not stated), for which the “Percent Effect” value was -24.73%. For `Cc1cc(C)n(CC(C)NCCN2CCc3ccccc32)n1` (configuration not stated) the value was 20.38%; for `N#Cc1cn(CCCN2CCc3ccccc32)c(=O)[nH]c1=O`, 7.257%; for `CCOCc1cncc2c1CCN(S(=O)(=O)c1ccccc1)C2`, -7.612%. As for `N#Cc1cccc(CN2CCCC2c2ccc[nH]2)c1` (configuration not stated), the “Percent Effect” value is reported as 7.816%.

As for `Cc1cccc(C(C(=O)NCCCc2ccccn2)N(C)C)c1` (configuration not stated), the “Percent Effect” value amounted to 0.3434%. For `Cc1csc(CN(C)S(=O)(=O)c2ccc(C)c(N(C)C)c2)n1` the value was 11.95%. For `CC(C)NC(=O)[C@@]12CCO[C@@H]1CCN(Cc1ccc3c(c1)OCO3)C2.O=C(O)C(F)(F)F` the value was 90.31%; for `CN1CCN(C(=O)Cc2ccc(F)cc2)Cc2cccnc21.O=C(O)C(F)(F)F`, -3.35%. Consider `Cc1nn(C)c(Cl)c1C1CCCN1C(=O)c1nccnc1N` (configuration not stated), for which the “Percent Effect” value was -5.243%.

`CCN(CC1CCOC1)C(=O)Nc1ccc(-n2cncn2)nc1` (configuration not stated): the “Percent Effect” value is on record as -5.162%.

As for `O=C(O)C(F)(F)F.c1csc(CN2CCCn3cnc(COCC4CC4)c3C2)n1`, the “Percent Effect” value turned out to be -1.239%. For `O=C(N[C@@H]1CN(c2ncccn2)[C@@H]2CCCO[C@@H]21)c1cnccn1` the value was -12.54%.

Take `O=C(c1cccc(Cl)c1)N1CC[C@@H](N2CCC(O)CC2)[C@H](O)C1`: the “Percent Effect” value was -1.425%. For `O=c1cc(N2CCCC2)cnn1Cc1noc(C2CCCO2)n1` (configuration not stated) the value was -13.05%; for `Cc1ccc2c(n1)N(CCn1cccn1)CCN(C(=O)NC1CC1)C2.O=C(O)C(F)(F)F`, 12.45%.

`COCCCN1CCC(c2nc3c([nH]2)CC(C)(C)CNC3=O)C1` (configuration not stated): the “Percent Effect” value was -5.99%. For `CN(CCc1cn[nH]c1)C(=O)C1CC(=O)N(Cc2cccnc2)C1` (configuration not stated), the “Percent Effect” value is 1.356%. For `Cn1nc(CNc2ncccn2)c2c1CN(c1cnccn1)CC2` the value was 89.69%; for `COC(=O)c1ccc(-c2noc(CN(CCO)Cc3cccs3)n2)cc1`, 109.2%. For `CN1CCOC(C(=O)Nc2nc(-c3ccc4c(c3)CCC4)n[nH]2)C1` (configuration not stated) the value was -12.56%; for `COc1cccc(S(=O)(=O)CCN2CCCC2c2ccc[nH]2)c1` (configuration not stated), -2.252%; for `CCN(CC)CC1CN(Cc2c(C)noc2C)Cc2nccn2C1` (configuration not stated), -2.257%. For `CCc1ccc(C2COCCN2C(=O)NCc2cccc(C#N)c2)o1` (configuration not stated) the value was -15.12%; for `CN(C)Cc1nn(C)c2c1CCN(C(=O)CC1CC1)C2.O=C(O)C(F)(F)F`, 5.365%. For the compound `CCn1c(C2CCCN(C(=O)c3ccc[nH]3)C2)nn(CCN(C)C)c1=O` (configuration not stated), the “Percent Effect” value was found to be -8.209%.

Take `COCC[C@]1(O)CCN(C(=O)c2cnn(C)c2)C[C@H]1C`: the “Percent Effect” value is listed as -13.07%.

Consider `CCC(=O)NCCCn1c(-c2cccnc2C)cc2cccnc21.Cl`, for which the “Percent Effect” value turned out to be 116.3%. With `CCN(CC)C(CNC(=O)c1c(C)noc1C(C)C)c1ccsc1` (configuration not stated), the “Percent Effect” value was found to be 108.9%. With `O=C(NC1CCN(c2ncccn2)CC1)c1cc2c([nH]c1=O)CCC2`, the “Percent Effect” value is listed as 7.428%. With `CCn1nc2c(cc1=O)CN(CC(=O)Nc1nccs1)CC2`, the “Percent Effect” value was -22.28%. For `CC(C)(NCC(=O)NC(=O)NC1CC1)c1ccc2c(c1)OCO2` the value was 94.42%; for `CC(=O)N1CCC2(CC1)C(=O)N(C)c1ccc(F)cc12`, -20.1%; for `CC1CN(C)CCN1C(=O)c1ccn(-c2ccc(F)cc2)n1` (configuration not stated), 101.7%.

For `O=C(O)C(F)(F)F.O=S(=O)(c1cccs1)N1CCCn2nnc(CN3CCCCC3)c2C1`, the “Percent Effect” value is -14.53%. For the compound `CN(Cc1ccccc1)CC1(O)CCCN(CC(C)(C)C)C1=O` (configuration not stated), the “Percent Effect” value is 2.381%. For `COCCNC(=O)Cn1c(-c2ccc(Cl)cc2)nc(C)c(CCO)c1=O` the value was 140%.

Take `CCN(CC)S(=O)(=O)N1CCCC(c2ccc(C(=O)O)cc2)C1` (configuration not stated): the “Percent Effect” value is -2.613%. For `O=C(c1cncc2ccccc12)N1CCC[C@@H]1CO` the value was 106.1%.
